Assay outcomes as filed in PubChem.
INS promoter inh = inhibitors of insulin promoter-driven GFP, primary screen, imaging, TRM-6 cells (human fetal islet line), eGFP reporter, cell count | reporter expression induced with tamoxifen | inhibition, % at 2 µM | hit rate 0.9% among 130,000;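 active = inhibition above the mean plus 3 SD, with well images judged a real hit on visual review, cut at about 60% in these data, passing the limit was not always enough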
ROMK primary = ROMK potassium channel modulators, primary screen, cell-based, thallium flux, MLSMR library; ATP-sensitive inward rectifier potassium channel 1 (Homo sapiens), P48048; Tet-inducible ROMK, thallium flux fluorescence; actives lie on both sides; B-score at 10 µM; hit rate 2% among 130,000; AID 1918, 2009;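 active = signal ratio slope over the read window, or its plate-corrected B-score, at least 3 SD from the plate mean, either direction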;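 also: B-score of the F/F0 ratio slope over 7 to 12 s after thallium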
L major viab = Leishmania major promastigote growth inhibition, primary screen | Leishmania major promastigotes, resazurin fluorescence viability | inhibition, % at 10 µM | hit rate 9% among 200,000; in the data active = inhibition above about 50%;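 also: promastigotes grown with compound for 44 hours at 28 °C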
PTEN del growth = growth suppression of PTEN-null HCT116, primary screen, cell-based, CellTiter-Glo. HCT116 PTEN-null viability, 60 h; hits give low values. viability, % at 10 µM. hit rate 1.2% among 140,000. AID 827, 2007;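 active = viability at or below a set limit, 4 SD under the median of all tested compounds, cut at about 3.7% in these data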;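 also: PTEN knockout HCT116 line with beta catenin targeted HCT116 as companion control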
p97 inhibitor = inhibitors of human p97 ATPase, primary screen, biochemical | Transitional endoplasmic reticulum ATPase (Homo sapiens), P55072 | recombinant p97 ATPase, Kinase-Glo ATP luminescence, 3 h | inhibition, % at 8 µM | hit rate 0.42% among 220,000 | AID 1481, 2009; in the data active = inhibition above about 15%;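 also: 0% = DMSO vehicle and 100% = wells lacking enzyme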
Target sequence (P55072 whole entry, looked up): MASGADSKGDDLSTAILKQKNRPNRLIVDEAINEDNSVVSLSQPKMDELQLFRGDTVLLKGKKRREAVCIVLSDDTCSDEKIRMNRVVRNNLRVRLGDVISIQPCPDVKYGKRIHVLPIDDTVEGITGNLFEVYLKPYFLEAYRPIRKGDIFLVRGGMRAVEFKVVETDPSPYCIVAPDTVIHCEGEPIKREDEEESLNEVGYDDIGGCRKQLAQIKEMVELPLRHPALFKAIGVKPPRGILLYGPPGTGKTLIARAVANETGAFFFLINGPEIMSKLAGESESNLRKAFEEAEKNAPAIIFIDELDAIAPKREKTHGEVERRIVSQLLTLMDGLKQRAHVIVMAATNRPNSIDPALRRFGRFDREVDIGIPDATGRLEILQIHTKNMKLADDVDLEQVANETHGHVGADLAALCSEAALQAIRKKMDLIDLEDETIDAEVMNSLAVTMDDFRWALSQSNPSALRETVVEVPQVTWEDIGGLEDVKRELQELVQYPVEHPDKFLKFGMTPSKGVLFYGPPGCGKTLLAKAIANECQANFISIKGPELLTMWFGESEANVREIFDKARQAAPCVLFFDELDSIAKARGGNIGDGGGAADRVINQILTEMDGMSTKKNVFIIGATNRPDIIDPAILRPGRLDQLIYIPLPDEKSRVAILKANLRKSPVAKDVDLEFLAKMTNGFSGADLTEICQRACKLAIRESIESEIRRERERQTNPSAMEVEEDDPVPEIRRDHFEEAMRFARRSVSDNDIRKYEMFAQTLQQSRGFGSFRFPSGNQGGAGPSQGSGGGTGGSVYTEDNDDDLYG
bCat KO growth = primary screen for growth suppressors in beta-catenin knockout HCT116 cells (colon tumor, human). HCT116 beta-catenin knockout viability, CellTiter-Glo, 60 h; hits give low values. viability, % at 10 µM. hit rate 1.5% among 140,000. AID 818, 2007;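 active = viability at or under a set limit, the compound median less 4 SD, cut at about 6% in these data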;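 also: 0% = Hyamine 1622 control at 20 µM and 100% = untreated cell control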
* marks the source's active call; other numbers are inactive results; · = not tested or not shown. Compounds with a hit are over-represented: about 10% of the library has one in this group of screens.

SMILES | INS promoter inh | ROMK primary | L major viab | PTEN del growth | p97 inhibitor | bCat KO growth
CN(CCCC(=O)NC1CC(C)(C)NC(C)(C)C1)S(=O)(=O)c1ccc([N+](=O)[O-])cc1 | · | 0.47 | -11.8 | · | -0.6 | ·
CC(C)(CN1CCc2ccccc2C1)NS(=O)(=O)c1ccccc1 | · | · | · | · | 1.3 | ·
CC(C)CCNC(=O)C1CCN(c2nc3ccccc3o2)CC1 | · | -1.16 | 0.1 | 90.1 | 0.4 | 83.8
COc1ccc(CN(C)CC(=O)NC2CCCc3ccccc32)cc1OC (centres undefined) | -40.7 | 0.198 | 9.4 | · | 2.3 | ·
Clc1ccc(OCCCCN2CCc3ccccc3C2)cc1 | · | -0.0105 | 85.3* | · | -0.8 | ·
COc1ccc(C(NC(C)=O)c2cc(Cl)c3cccnc3c2O)cc1OC (centres undefined) | -37.5 | -0.381 | 22.5 | · | 1.1 | ·
CCN(CC)S(=O)(=O)c1cccc(C(=O)N/N=C/c2cccc(O)c2O)c1 | -14.3 | · | 98.3* | 7.3 | 9.3 | 8.4
O=C(c1cc2sccc2n1Cc1ccc(F)cc1)N1CCCc2ccccc21 | -27.8 | -0.618 | 78.0* | 56.2 | 3.3 | 55.2
O=C(Nc1ccc(N2CCN(C(=O)c3ccccc3)CC2)cc1)c1cc2ccccc2o1 | -65.0 | · | -6.8 | 17.1 | 1.9 | 5.6*
N#Cc1ccccc1OCCOCCNC1CCCC1 | 18.2 | -0.0619 | 82.1* | 99.1 | 0.0 | 95.6
CC1CCN(CCCNC(=O)c2ccc(CS(=O)(=O)Cc3ccccc3F)o2)CC1 | -10.0 | · | 5.0 | 117.0 | -3.5 | 91.0
CCOC(=O)CCc1c(C(=O)OCC)[nH]c(CC)c1C(=O)OCc1ccccc1 | · | -0.503 | · | · | -12.6 | ·
Cc1oc(-c2cc(F)ccc2F)nc1CN(C)Cc1ccc2nccnc2c1 | -123.1 | · | 75.3* | · | -1.2 | ·
COc1ccc2c(c1)-c1nc(/N=C/c3cccc(OC)c3O)sc1CC2 | 47.2 | -0.0914 | 60.5* | 88.7 | 8.6 | 84.4
CCOC(=O)C1=C(C)N(C)C(C)=C(C(=O)OCC)C1c1cccnc1 | 50.0 | -0.445 | 95.0* | 92.9 | -6.1 | 84.5
O=C(CSc1nnc(-c2cccs2)n1-c1ccccc1)NCc1ccc2c(c1)OCO2 | -381.2 | -0.066 | 57.5* | 89.0 | 1.6 | 92.9
COc1ccc(OC)c(/C=N/NC(=O)c2cc3c(OC)cc(OC)cc3[nH]2)c1 | · | · | · | · | -2.1 | ·
Cc1cc(N2CCCC2)nc2ccc(NC(=S)NCCCOC(C)C)cc12 | 28.6 | -0.35 | 92.8* | · | -0.8 | ·
O=C(COC(=O)c1ccccc1S(=O)(=O)N1CCCCC1)NCC(F)(F)F | 45.5 | · | 2.5 | 98.1 | 4.2 | 91.7
CCOC(=O)c1c(-c2ccc(-c3ccccc3)cc2)csc1NC(=O)CCN1CCOCC1 | · | · | 98.0* | 21.2 | -10.7 | 22.1
Cc1ccc(Cn2c(NS(=O)(=O)c3ccccc3)nc3ccccc32)cc1 | -39.3 | · | 11.4 | 62.1 | -5.6 | 70.9
CN(C)C(=O)C12CCC(C)(c3nc4ccccc4nc31)C2(C)C (centres undefined) | 36.8 | 0.00331 | -7.4 | 97.4 | 1.0 | 98.3
OC(CSc1c(Cl)cccc1Cl)CN1CCN(c2ccccc2F)CC1 (centres undefined) | -18.2 | · | 17.0 | 95.4 | 2.0 | 89.7
Cc1ccc2c(CC(=O)NNC(=O)c3ccccc3)coc2c1 | -8.1 | 0.747 | 54.9* | 106.5 | -0.1 | 98.0
CCOC(=O)C(=O)/C(=C\N(C)C)c1onc(-c2c(F)cccc2Cl)c1C(=O)OC | -3.1 | · | -5.5 | 94.8 | 0.2 | 104.0
COc1cc(-c2nc(-c3ccc4c(c3)-c3ccccc3S4(=O)=O)c(-c3ccccc3)[nH]2)cc(OC)c1O | 37.0 | 0.00697 | 91.4* | 23.3 | 6.2 | 41.0
Cc1nnc(-c2ccc(N3CCCCCC3)c([N+](=O)[O-])c2)o1 | · | · | · | · | 0.1 | ·
COC(=O)c1c(NC(=O)CSc2ccccc2N)sc(C)c1C | -56.2 | 0.00537 | 6.5 | · | -4.5 | ·
COc1cc(CNCc2ccncc2)cc(Br)c1OCc1ccccc1F | · | -0.911 | 97.8* | 31.6 | -4.4 | 15.9
O=C(COc1ccc(C(=O)c2ccccc2)cc1)NC1CCCCCC1 | 10.8 | · | 62.3* | 61.5 | -7.2 | 60.0
